SMN2 splice enh: increases expression of the SMN2 splice variant; HEK293 SMN2-luciferase splicing reporter, luminescence, 30-36 h; Potency, µM (highest dose often 46.1 µM), inactives show at the highest dose activity change, positive = activation, actives largely listed as activators; 210,000 compounds, 2.8% hits; note: % of control where 0% means no effect; nearly all actives have a fitted effect of over 55% in size
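qHTS luciferase splicing reporter: luminescence rises when SMN2 exon 7 is included in transfected HEK293 cells. Compound exposure lasted 30-36 h at 37C, with 4.5 mM final sodium butyrate as control, followed by a ONE-Glo read.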
FLuc counter: counter-screen for miR-21 project: firefly luciferase inhibitors or activators; P08659; purified FLuc, Km substrates, luminescence inhibition; Potency, µM (top dose mostly 57.5 µM), inactives show at the highest dose activity change, negative = inhibition, most hits filed as inhibitors; 360,000 compounds, 6.9% hits;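 note: plate controls were vehicle for no effect and reference inhibitor for full effect; nearly all actives have a fitted effect of over 55% in size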
Target sequence (P08659 whole entry, looked up): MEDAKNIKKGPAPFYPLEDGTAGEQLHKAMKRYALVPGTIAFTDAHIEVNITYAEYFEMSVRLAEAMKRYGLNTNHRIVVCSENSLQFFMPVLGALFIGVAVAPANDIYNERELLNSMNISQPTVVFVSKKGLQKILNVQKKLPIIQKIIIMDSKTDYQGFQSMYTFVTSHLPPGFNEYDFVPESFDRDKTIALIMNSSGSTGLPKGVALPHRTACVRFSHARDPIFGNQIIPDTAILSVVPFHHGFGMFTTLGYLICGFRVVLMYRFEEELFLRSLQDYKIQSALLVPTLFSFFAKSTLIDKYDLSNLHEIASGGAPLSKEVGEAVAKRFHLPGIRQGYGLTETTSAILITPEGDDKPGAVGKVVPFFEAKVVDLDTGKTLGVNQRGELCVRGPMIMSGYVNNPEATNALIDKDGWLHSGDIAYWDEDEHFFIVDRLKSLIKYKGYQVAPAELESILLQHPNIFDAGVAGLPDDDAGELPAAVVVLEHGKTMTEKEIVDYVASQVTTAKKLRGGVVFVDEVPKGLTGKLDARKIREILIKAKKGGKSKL
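Biochemical qHTS of compounds, final roughly 60 µM downward over six points, against 10 nM purified firefly luciferase using Km concentrations of substrates (10 uM D-luciferin, 10 uM ATP) in Tris acetate pH 7.5 buffer; luminescence output.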
NPC1 promoter act: activates the NPC1 promoter. Huh7 NPC1 promoter luciferase reporter, 24 h. 320,000 compounds, 2.4% hits. Potency, µM (highest dose often 9.22 µM), inactives show at the top dose activation, usual class: activators. AID 485313; note: % of control where 0% means no effect; nearly all actives have a fitted effect of over 60% in size
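Luminescence read-out of NPC1 promoter-driven luciferase in stably transfected Huh7 cells; compounds delivered in DMSO and left 24 h at 37C, 5% CO2, qHTS titration format.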
KinaseGlo FLuc: blocks Kinase-Glo luciferase, a counter-screen artifact. Potency, µM (top dose mostly 38.3 µM), without a hit: top-dose activity change, negative = inhibition, actives largely listed as inhibitors. Kinase-Glo luciferase, ATP luminescence, 8 min. AID 1379. Q27757. 200,000 compounds, 0.28% hits; note: % is set by controls: 0 for no effect and ±100 for the full control effect; nearly all actives have a fitted effect of over 60% in size
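Kinase-Glo luciferase light output from ATP and luciferin was measured with 10 uM ATP, within the enzyme's linear range. Buffer: 50 mM imidazole pH 7.2, 50 mM KCl, 7 mM MgCl2, 0.01% Tween 20, 0.05% BSA; luminescence read after 8 min at ambient temperature.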
ELG1 genotoxic: inducers of genotoxicity in HEK293T ELG1-luciferase cells; HEK293T ELG1-luciferase reporter, luminescence, 16 h; Potency, µM (series often up to 46 µM), for the others: at the top dose activity change, positive = activation, most hits filed as activators; 330,000 compounds, 1.3% hits; AID 504466; note: % of control where 0% means no effect; nearly all actives have a fitted effect of over 60% in size
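HEK293T cells expressing luciferase-tagged ELG1 were exposed to compound or DMSO vehicle for 16 hr at 37 °C and 5% CO2. Luciferase activity was then measured with ONE-Glo after 30 min at room temperature.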
Rab9 promoter act: activates the Rab9 promoter | Huh7 Rab9 promoter-luciferase reporter, luminescence, 24 h | Potency, µM (top dose mostly 9.22 µM), for the others: at the top dose activation, negative = inhibition, actives largely listed as activators | 320,000 compounds, 2.8% hits | AID 485297; note: % of control where 0% means no effect; nearly all actives have a fitted effect of over 60% in size
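Luminescence from Amplite-detected luciferase (10 minutes, ambient) reports Rab9 promoter activation. Before that, stable Rab9-luciferase Huh7 cells (1500/well, reduced-serum OP-MEM I plus 10% FBS) were exposed to compound for 24 hours at 37C.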
* = called active by the depositor; [ ] = remark or other dose. Sampled rows, rich in hits. Any-hit rate of the full collection: about 7.5%. Calls come from the whole dose curve; as a rule, active = well fitted curve in the direction sought with a large enough effect; inconclusive = small, poorly fitted or top-dose-only effect, or another doubt; inactive = no such curve, though single readings can be large; an effect the other way counts as inactive or inconclusive. Potency is the fitted concentration of half-maximal effect.

What do the screens show for `N/C(=N\OC(=O)c1ccccc1)c1ccccn1`?
FLuc counter: 0.27µM*; NPC1 promoter act: 1.8µM*; KinaseGlo FLuc: 1.4µM*; ELG1 genotoxic: inconclusive; Rab9 promoter act: 1µM*

How did Cc1cc(C)c2c(N)c(C(=O)c3ccccc3)sc2n1 do in these assays?
FLuc counter: inconclusive; NPC1 promoter act: -2%; ELG1 genotoxic: -1%; Rab9 promoter act: -3%

What do the screens show for `CCCCC(=O)Nc1ccccc1C(=O)OCC(=O)c1ccc2c(c1)OCCO2`?
SMN2 splice enh: -9%; FLuc counter: 1.2µM*; NPC1 promoter act: 29%; KinaseGlo FLuc: -6%; ELG1 genotoxic: 4%; Rab9 promoter act: inconclusive

Results for Cc1cc(Nc2ccc(C)c(Cl)c2)n2nc(Cc3ccccc3)nc2n1 ?
SMN2 splice enh: -6%; FLuc counter: 0%

Results for CCN(c1ccccc1)c1ncnc2c1cnn2-c1ccccc1 ?
SMN2 splice enh: -59%; FLuc counter: 19µM*; NPC1 promoter act: inconclusive; KinaseGlo FLuc: 1%; ELG1 genotoxic: 21µM*; Rab9 promoter act: inconclusive

What do the screens show for `Cc1ccc(N2NC(=O)/C(=C\c3cc4c(cc3[N+](=O)[O-])OCO4)C2=O)cc1C`?
SMN2 splice enh: -23%; FLuc counter: inconclusive; NPC1 promoter act: -1%; KinaseGlo FLuc: -1%; ELG1 genotoxic: inconclusive; Rab9 promoter act: -7%

How did CCOc1ccccc1CNC(=O)c1cc2n(n1)CCCN(Cc1ccc(C)cc1)C2=O do in these assays?
FLuc counter: -13%

Results for Cn1c(NC(=O)c2cc(-c3ccc4c(c3)OCO4)nc3ccccc23)cc(=O)n(C)c1=O ?
SMN2 splice enh: 10µM*; FLuc counter: 2.1µM*; NPC1 promoter act: 30%; KinaseGlo FLuc: inconclusive; ELG1 genotoxic: inconclusive; Rab9 promoter act: 20%

Results for O=C(c1ccc(F)cc1)c1ccc(N2CCCC2)cc1 ?
FLuc counter: 12µM*; NPC1 promoter act: inconclusive; KinaseGlo FLuc: -6%; ELG1 genotoxic: 14µM*; Rab9 promoter act: inconclusive

Results for CC1=CC(=C(C#N)c2nc3ccccc3s2)C=C(C)N1c1ccc(F)cc1 ?
SMN2 splice enh: inconclusive; FLuc counter: 3.4µM*; NPC1 promoter act: 24%; KinaseGlo FLuc: -1%; ELG1 genotoxic: 13%; Rab9 promoter act: 30%

Results for Cn1cc(/C=N/NC(N)=S)c2ccccc21 ?
FLuc counter: -11%; NPC1 promoter act: 4%; ELG1 genotoxic: -1%; Rab9 promoter act: -8%

How did c1csc(CNc2ccc3c(c2)OCCO3)c1 do in these assays?
SMN2 splice enh: -11%; FLuc counter: 27µM*; NPC1 promoter act: 9%; KinaseGlo FLuc: 2%; ELG1 genotoxic: 8.2µM*; Rab9 promoter act: 14%

Results for CCCC1=Nc2cc(C(=O)N3CCN(c4ccccn4)CC3)ccc2Sc2ccc(C)cc21 ?
FLuc counter: 3%; NPC1 promoter act: -6%; ELG1 genotoxic: -1%[9.26 µM]; Rab9 promoter act: -2%

Results for Cc1cccc(NC(=O)c2sc3nc(N)c(C#N)cc3c2N)c1 ?
SMN2 splice enh: 16µM*; FLuc counter: 9.5µM*; NPC1 promoter act: 2.8µM*; KinaseGlo FLuc: 1%; ELG1 genotoxic: inconclusive; Rab9 promoter act: 2.5µM*

How did O=CN1CCc2c([nH]c3ccccc23)C1c1cccc2cccnc12 (stereo not given) do in these assays?
SMN2 splice enh: -7%; KinaseGlo FLuc: -1%

How did Fc1ccc(-c2nnc(Cc3ccc(Cl)cc3)o2)cc1 do in these assays?
FLuc counter: 17µM*; NPC1 promoter act: inconclusive; ELG1 genotoxic: inconclusive; Rab9 promoter act: 26%

What do the screens show for `CC[C@H](C)C(=O)O[C@H]1CCC=C2C=C[C@H](C)[C@H](CC[C@@H]3C[C@@H](O)CC(=O)O3)[C@H]21`?
SMN2 splice enh: inconclusive; FLuc counter: -11%; NPC1 promoter act: -17%[46.1 µM]; KinaseGlo FLuc: -4%; ELG1 genotoxic: 7%; Rab9 promoter act: -14%[46.1 µM]

How did c1coc(CSc2ncnc3c2oc2ccccc23)c1 do in these assays?
FLuc counter: 19µM*; NPC1 promoter act: 8%; ELG1 genotoxic: inconclusive; Rab9 promoter act: 27%

What do the screens show for `COc1cc([N+](=O)[O-])ccc1NC(=S)NNC(=O)CCC(=O)Nc1ccccc1Cl`?
FLuc counter: inconclusive; NPC1 promoter act: inconclusive; ELG1 genotoxic: 9.2µM*; Rab9 promoter act: inconclusive

How did COC(=O)[C@@]1(Cc2ccc(OC)cc2)[C@H]2c3cc(C(=O)N4CCCC4)n(CCc4ccc(O)c(OC)c4)c3C[C@H]2CN1C(=O)c1ccccc1 do in these assays?
SMN2 splice enh: -15%; KinaseGlo FLuc: -4%

What do the screens show for `O=C(N/N=C/c1ccc(O)cc1)c1cccc(N/N=C/c2ccc(O)cc2)c1`?
FLuc counter: 2.1µM*; NPC1 promoter act: 0.56µM*; ELG1 genotoxic: inconclusive; Rab9 promoter act: 0.89µM*

Results for CCN(C(=O)CSc1nc2ccccc2n1CC(=O)NCc1ccc(OC)cc1)c1ccccc1 ?
FLuc counter: -15%

How did CN(C)S(=O)(=O)c1cccc(C(=O)Nc2ccc(C(=O)Nc3cccc(S(N)(=O)=O)c3)cc2)c1 do in these assays?
ELG1 genotoxic: -1%

What do the screens show for `COc1ccccc1C(=O)Nc1nnc(SCC(=O)NCc2ccco2)s1`?
FLuc counter: 3.4µM*; NPC1 promoter act: 3.2µM*; ELG1 genotoxic: 2.3µM*; Rab9 promoter act: 2.2µM*

What do the screens show for `Cc1ccc(Cl)cc1N1CCN(C2(c3ccccc3)C(=O)c3ccccc3C2=O)CC1`?
SMN2 splice enh: 2%; FLuc counter: 1%

What do the screens show for `Cc1cccc(NC(=O)CCN2C(=O)c3ccccc3C2=O)c1`?
FLuc counter: -11%; NPC1 promoter act: 2%; ELG1 genotoxic: -2%; Rab9 promoter act: -6%

How did O=c1[nH]c(-c2ccccn2)nc2ccccc12 do in these assays?
FLuc counter: 24µM*; NPC1 promoter act: inconclusive; ELG1 genotoxic: inconclusive; Rab9 promoter act: inconclusive

What do the screens show for `COc1ccc(-c2nc(Cn3c(=O)cc(-c4ccccc4)c4c(C)nn(C)c43)c(C)o2)cc1OC`?
FLuc counter: 0%

Bioassay records (PubChem BioAssay)
